AmpC inh no detg = inhibitors of E. coli AmpC beta-lactamase without detergent; P00811; AmpC nitrocefin hydrolysis, absorbance 480 nm, 0.0001% Triton; Potency, µM (top dose mostly 57.1 µM), for the others: at the highest dose activity change, negative = inhibition, hits mostly inhibitors; actives 0.52% (n = 330,000); AID 485341;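 note: potency is the fitted concentration of half-maximal effect; plate controls were no compound for no effect and no enzyme for full effect; nearly all actives have a fitted effect of over 20% in size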
Target sequence (P00811 whole entry, looked up): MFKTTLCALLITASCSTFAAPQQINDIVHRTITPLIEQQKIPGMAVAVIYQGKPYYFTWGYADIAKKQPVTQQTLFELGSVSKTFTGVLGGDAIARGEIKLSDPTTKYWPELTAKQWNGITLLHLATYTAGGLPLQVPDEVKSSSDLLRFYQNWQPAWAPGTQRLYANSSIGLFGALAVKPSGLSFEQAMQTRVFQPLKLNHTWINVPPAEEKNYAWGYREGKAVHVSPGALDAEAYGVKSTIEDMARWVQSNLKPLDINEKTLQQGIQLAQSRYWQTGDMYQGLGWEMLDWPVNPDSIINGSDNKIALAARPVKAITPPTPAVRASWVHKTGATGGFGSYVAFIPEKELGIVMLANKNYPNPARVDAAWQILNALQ
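20 mM phosphate pH 7.0 + 0.01% (detergent screen) or 0.0001% Triton X-100; 5.3 nM AmpC reagent; cpd preinc 15 min RT; nitrocefin (800 uM stock) to start; A480 q20 s × 4 min; Activity was normalised to no-enzyme and no-compound control wells.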
FBPA Giardia inh = inhibitors of Giardia lamblia fructose-1,6-bisphosphate aldolase. A8B2U2. purified Giardia FBPA. Potency, µM (series often up to 59.6 µM), inactives show at the highest dose activity, negative = inhibition, hits mostly inhibitors. actives 0.71% (n = 290,000); note: potency is the fitted concentration of half-maximal effect; % is set by controls: 0 for no effect and ±100 for the full control effect; nearly all actives have a fitted effect of over 55% in size
Target sequence (A8B2U2 whole entry, looked up): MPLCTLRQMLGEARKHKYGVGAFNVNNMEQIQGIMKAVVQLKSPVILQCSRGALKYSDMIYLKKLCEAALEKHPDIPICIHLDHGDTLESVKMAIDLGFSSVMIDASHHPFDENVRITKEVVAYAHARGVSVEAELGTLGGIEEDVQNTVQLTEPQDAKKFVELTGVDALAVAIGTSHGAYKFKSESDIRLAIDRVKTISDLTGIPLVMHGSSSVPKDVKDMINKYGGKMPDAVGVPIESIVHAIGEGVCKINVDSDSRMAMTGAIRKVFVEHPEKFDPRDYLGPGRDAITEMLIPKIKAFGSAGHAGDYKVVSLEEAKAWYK
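Giardia FBPA (40 nM reagent) was preincubated 10 min at RT with compound (up to 57.5 uM final), then substrate plus GAPDH/TPI/NAD/arsenate coupling system with diaphorase/resazurin was added; resorufin fluorescence (525/598 nm) was read after 20 min.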
AmpC detergent = blocks E. coli AmpC beta-lactamase in detergent assay | Potency, µM (doses to about 114 µM), for the others: at the highest dose activity change, negative = inhibition, most hits filed as inhibitors | AID 485294 | actives 0.041% (n = 370,000) | P00811 | AmpC hydrolysis of nitrocefin, absorbance 480 nm, 0.01% Triton;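 note: potency is the fitted concentration of half-maximal effect; 0% = no-compound wells and -100% = no-enzyme wells; nearly all actives have a fitted effect of over 25% in size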
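20 mM phosphate pH 7.0 + 0.01% (detergent screen) or 0.0001% Triton X-100; 5.3 nM AmpC reagent; cpd preinc 15 min RT; nitrocefin (800 uM stock) to start; A480 q20 s × 4 min; Activity was normalised to no-enzyme and no-compound control wells.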
NS1 function inh = influenza NS1 inhibition; AID 2326; Potency, µM (series often up to 46.1 µM), inactives show at the highest dose activity, positive = more growth; actives 0.4% (n = 270,000); calls by dose curve; note: potency is the fitted concentration of half-maximal effect; actives are rising curves; nearly all actives have a fitted effect of over 50% in size
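Compounds were scored for reversing the slow growth caused by influenza A NS1 in S. cerevisiae, measured by optical density at 600 nm. Assay medium contained 2% galactose at pH 6.0; NS1-free yeast of the same strain were the positive control.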
SARS PLpro yeast = blocks SARS-CoV papain-like protease in a yeast assay; actives 0.19% (n = 330,000); Potency, µM (titrated, usually from 32.9 µM), without a hit: at the highest dose activity, positive = growth rescue, actives largely listed as activators; S. cerevisiae expressing SARS-CoV PLpro, growth rescue; calls by dose curve; note: potency is the fitted concentration of half-maximal effect; 0% is about no effect; nearly all actives have a fitted effect of over 55% in size
Flu NS1 inh = influenza NS1 function inhibition validation; shares compounds with NS1 function inh; influenza NS1 function cell assay, 15-point titration; activity change, negative = inhibition, % at 32.9 µM; 1,400 tested, under 10 active; AID 492980; calls by dose curve; note: 0% is about no effect
Flu PR8 replic = influenza virus titer reduction, NS1 project; shares compounds with NS1 function inh; MDCK infected influenza A/PR/8/34, virus titer TCID50; stronger effect = lower value; virus titer (log TCID50), log10 TCID50 at 5 µM; actives 30% (n = 95); AID 504647; call rule not given here
* hit, by the source's call; ? = inconclusive; · = no result shown; [ ] = remark or other dose. In the library only some 1.4% were active in any assay of this set; here they are far more common. Unless noted, calls come from the whole dose curve; as a rule, active = well fitted curve in the direction sought with a large enough effect; inconclusive = small, poorly fitted or top-dose-only effect, or another doubt; inactive = no such curve, though single readings can be large; an effect the other way counts as inactive or inconclusive.

SMILES	AmpC inh no detg	FBPA Giardia inh	AmpC detergent	NS1 function inh	SARS PLpro yeast	Flu NS1 inh	others
COc1cc(C)c(C(N)=O)c(OC)n1	-2%	?	2%	?	-3%	1
CS(=O)(=O)N1CCN(c2ccccc2NC(=S)NC(=O)c2cccs2)CC1	-16%	1%	-2%	6%	-1%	·
CCc1ccc2oc(-c3cc(N)cc(C)c3O)nc2c1	-9%	-16%	?	14µM*	-1%	19
CC(=O)c1ccc(NS(=O)(=O)c2cccc(C(=O)Nc3ccccc3C(=O)O)c2)cc1	-31%	15%	-18%	13µM*	6%	31
Cc1cc(-c2nnc3n2N=C(c2ccc(-c4ccccc4)cc2)CS3)n[nH]1	12%	0%	-1%	3.2µM*	-15%	?
CCCCC/C=C\C/C=C\C/C=C\C/C=C\CCCC(=O)NCC(=O)O	·	4%	·	18µM*	·	12
COc1ccc(/C=N/NC(=O)c2ccc3ccccc3c2)cc1OS(=O)(=O)c1ccc(NC(C)=O)cc1	-17%	0%	-3%	10µM*	4%	24
Nc1ccccc1OCCOCCOc1ccccc1N	1%	-2%	-7%	5µM*	-7%	-1
Cc1c(NC(=O)Nc2ccc(C#N)cc2)c(=O)n(-c2ccccc2)n1C	-8%	4%	8%	5%	0%	·
COc1cc(C(=O)Nc2nnc(C(C)(C)C)s2)c([N+](=O)[O-])cc1OC	-10%	3%	2%	10%	12%	·
COC(=O)c1cc(NC(=O)C2(S(=O)(=O)c3ccc(Cl)cc3)CC2)cc(C(=O)OC)c1	35%	-5%	-16%	11µM*	7%	3
Cc1ccc(C)c(OCc2cc(C(=O)N3CCN(C(=O)c4ccco4)CC3)no2)c1	132%	·	-8%	-39%	-1%	·
COC(=O)c1ccc(NC(=O)Cn2ccn3nc(-c4ccc(OC)cc4)cc3c2=O)cc1	·	·	5%	·	·	·
Cc1ccc(C(=O)N2CCN(C3c4cccc5cccc(c45)C3NS(=O)(=O)c3ccccc3)CC2)cc1 (stereo not given)	50%	·	5%	11µM*	-1%	17
COc1cccc(NC(=O)c2oc3ccccc3c2NC(=O)C2CCCCC2)c1	·	·	2%	·	·	·
O=C(Nc1nnc2n1CCS2)c1ccco1	-17%	-16%	-9%	?	9%	9
Cc1ccccc1C(=O)NC(=S)Nc1sc2c(c1C#N)CCC(C)C2 (stereo not given)	-36%	-11%	-6%	19%	2%	·
Oc1ccccc1Nc1ccccn1	-15%	1%	1%	?	-3%	1
COc1ccccc1NC(=O)CSc1ccc(-c2ccccn2)nn1	-36%	·	-10%	-118%	-19%	·
Cc1nc2c(ccc3nc(NC(=O)c4ccc5c(c4)OCCO5)sc32)s1	6%	-10%	-1%	?	-8%	-30
COc1ccc(NC(=O)CC(=O)Nc2ccc(OC)cc2OC)c(OC)c1	-2%	-2%	-17%	?	1%	2
CCCCn1c(C(C)NC(=O)COC)nc2ccccc21 (stereo not given)	-10%	3%	0%	0%	9%	·
CN(C)/C=C/C(=O)c1nnn(C2CCCCC2)c1NC1CCCCC1	63%	6%	?	7.9µM*	0%	?
COC(=O)Cc1[nH]n(-c2nc3ccccc3s2)c(=O)c1C(C)=Nc1ccc(C)cc1	-22%	-9%	-7%	2%	-1%	·
COc1ccccc1C(=O)N(Cc1sccc1C)C1CCS(=O)(=O)C1 (stereo not given)	-4%	-2%	-11%	3.2µM*	-10%	3
SMILES	AmpC inh no detg	FBPA Giardia inh	AmpC detergent	NS1 function inh	SARS PLpro yeast	Flu NS1 inh	others
CCOc1ccc(S(=O)(=O)c2c(C(=O)c3ccc(C)cc3)cnc3cc4c(cc23)OCCO4)cc1	-6%	-1%	-7%	14µM*	-2%	-14
COc1cccc(OC)c1C(=O)Nc1nc(-c2ccccc2)cs1	-13%	5%	5%	13µM*	6%	-16
COc1ccc2c(c1)CC1(CN2C)C(=O)NC(=O)N(c2ccc(C)cc2)C1=O (stereo not given)	-31%	?	?	3%	1%	·
COc1ccc(NS(=O)(=O)c2ccc(OCC(=O)N3CCCC3)cc2)cc1	1%	7%	-12%	?	1%	4
COc1cccc(NC(=O)C/C(C)=N/NC(=O)c2ccccc2Cl)c1	-11%	-3%	-6%	-1%	1%	·
O=C(NC(=S)NCCC1=CCCCC1)c1ccccc1Br	?	-1%	-4%	16%	-2%	·
COc1ccccc1C(NC(C)=O)c1cc(Cl)c2cccnc2c1O (stereo not given)	-15%	11%	-1%	1%	3%	·
O=C1CC(Nc2ccc(N3CCOCC3)cc2)C(=O)N1c1cccc(C(F)(F)F)c1 (stereo not given)	-10%	-26%	6%	11µM*	-9%	4
Clc1c(-c2ccccc2)nnn1-c1ccccc1	-16%	2%	-11%	-19%	-17%	·
Cc1ccc(N(CC(=O)N/N=C/c2ccco2)S(=O)(=O)c2ccccc2)cc1	-31%	-2%	3%	11µM*	1%	-19	Flu PR8 replic=7.7
O=C(Nc1cc2c3c(c1)CC(=O)N3CCC2)c1ccccc1C(F)(F)F	-24%	·	-11%	·	0%	·
COc1ccc([C@]23Cc4cc(C#N)ccc4C(O2)c2c(cc(-c4ccccc4)oc2=O)O3)cc1	?	-6%[12.9 µM]	-12%[22.9 µM]	15%	-8%[6.58 µM]	·
COc1ccccc1N1CCN(C2CCCN(C(=O)c3cscn3)C2)CC1 (stereo not given)	-10%	-6%	-4%	?	-1%	-13
O=[N+]([O-])c1ccc(-c2ccc(/C=N/Nc3nc(NCc4ccccc4)nc(N4CCOCC4)n3)o2)cc1	-11%	-2%	-10%	2%	-1%	·
O=C(NNc1nc(-c2ccccc2)c2cc(Br)ccc2n1)c1ccc(S(=O)(=O)N2CCCCC2)cc1	-20%	11%	-6%	?	-6%	·
COc1ccc(CCNC(=O)C(C)c2ccc([N+](=O)[O-])cc2)cc1 (stereo not given)	0%	6%	?	·	0%	·
Nc1c(/C=C2/C=CC(=O)C(O)=C2)c(=O)nc2sc(CC(=O)N3CCCCC3)nn12	-38%	?	11%	14µM*	11µM*	-11
CCC1CCCCN1S(=O)(=O)c1ccc(NC(=O)c2cccs2)cc1 (stereo not given)	-13%	-2%	-15%	5%	-27%	·
CCOc1cc(/C=C2\C(=O)N(Cc3ccc(C)cc3)C(C)=C2C(=O)OC)ccc1O	-30%	-26%	?	14µM*	2%	-2
O=C1c2cccc(O)c2C(=O)c2c(O[C@@H]3O[C@H](CO)[C@@H](O)[C@H](O)[C@@H]3O)cccc21	·	·	·	-1%	·	·
Cc1cc2cc(NC(=O)c3ccco3)ccc2[nH]1	-3%	?	6%	2.5µM*	3%	?

From PubChem BioAssay
